The first test has as its target PUM1 PUF domain R4-AMA (Homo sapiens, UniProt Q14671 828-1176, N971A;H972M;Q975A). In words: yeast three-hybrid, YBZ-1, SC-Leu-His + 0.5 mM 3-AT, 4 days. The following applies: tags: N-Gal4 AD-HA kept; label: inside an RPR1-promoter hybrid RNA with tandem MS2 sites; ssRNA. In outline:
(§1)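 Repeat regions from input (SC-Leu) and selection (SC-Leu-His + 0.5 mM 3-AT) plates were PCR-amplified and Illumina-sequenced after four days of growth. The cells were strain YBZ-1 with a LexA–MS2 coat fusion and a HIS3 reporter, co-expressing Pumilio-1 PUF domain libraries and matching RNA elements from a centromeric plasmid. The interaction score is the log change in variant frequency from input to selection, taken in log2 with a pseudocount of 1 for absent variants.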
Chain of PUM1 PUF domain R4-AMA (Q14671 828-1176 N971A/H972M/Q975A): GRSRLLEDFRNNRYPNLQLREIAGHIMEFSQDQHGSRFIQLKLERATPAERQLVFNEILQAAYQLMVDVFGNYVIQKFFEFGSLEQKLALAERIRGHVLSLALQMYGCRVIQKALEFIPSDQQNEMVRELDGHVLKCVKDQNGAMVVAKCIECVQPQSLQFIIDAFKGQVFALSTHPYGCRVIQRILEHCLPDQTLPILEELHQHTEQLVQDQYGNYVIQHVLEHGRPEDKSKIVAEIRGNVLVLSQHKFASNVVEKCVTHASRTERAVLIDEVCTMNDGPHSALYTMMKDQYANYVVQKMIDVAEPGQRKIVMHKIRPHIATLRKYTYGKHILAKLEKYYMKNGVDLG
For “GGCUAGAACUAGUGGAUCCCCCGGCGCCCGGCGGCUCGAGCCCGGGUAAGUGUAUAUAGUCUGCAUGCCGCCGGGCGCCAUGCCUGCAGGUCGACUCUAGAAAACAUG”, the binding signal is 2.78 log2 enrichment (interaction score). As to “GGCUAGAACUAGUGGAUCCCCCGGCGCCCGGCGGCUCGAGCCCGGGUAAGUGUACAUAGUCUGCAUGCCGCCGGGCGCCAUGCCUGCAGGUCGACUCUAGAAAACAUG”, the binding signal is 1.77 log2 enrichment (interaction score). Regarding “GGCUAGAACUAGUGGAUCCCCCGGCGCCCGGCGGCUCGAGCCCGGGUAAGUGUAAAUAGUCUGCAUGCCGCCGGGCGCCAUGCCUGCAGGUCGACUCUAGAAAACAUG”, the binding signal is 2.2 log2 enrichment (interaction score).

The target of another test is PUM1 PUF domain R3-PWA (Homo sapiens, UniProt Q14671 828-1176, C935P;R936W;Q939A). Described as above. The following applies: tags: N-Gal4 AD-HA kept; label: inside an RPR1-promoter hybrid RNA with tandem MS2 sites; ssRNA. In outline: as §1
Chain of PUM1 PUF domain R3-PWA (Q14671 828-1176 C935P/R936W/Q939A): as the sequence (Q14671 828-1176 N971A/H972M/Q975A) above, with C108P, R109W, Q112A, A144N, M145H, A148Q counted along it
On to “GGCUAGAACUAGUGGAUCCCCCGGCGCCCGGCGGCUCGAGCCCGGGUAAGUGUAAUUAGUCUGCAUGCCGCCGGGCGCCAUGCCUGCAGGUCGACUCUAGAAAACAUG”, for which the binding signal is 2.19 log2 enrichment (interaction score).

With “GGCUAGAACUAGUGGAUCCCCCGGCGCCCGGCGGCUCGAGCCCGGGUAAGUGUAAAUAGUCUGCAUGCCGCCGGGCGCCAUGCCUGCAGGUCGACUCUAGAAAACAUG”, the binding signal is 4.48 log2 enrichment (interaction score). “GGCUAGAACUAGUGGAUCCCCCGGCGCCCGGCGGCUCGAGCCCGGGUAAGUGUAAGUAGUCUGCAUGCCGCCGGGCGCCAUGCCUGCAGGUCGACUCUAGAAAACAUG”: the binding signal is 0.42 log2 enrichment (interaction score).
